Measured values reported in PubChem BioAssay AID602254 (Broad Institute, 2012).
The whole screen tested about 1,000 compounds, of which fewer than 10 were called active.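 Rule for the calls: active = fitted half-maximal concentration no higher than twice the top valid tested dose, with signal falling; inconclusive = flat curve with 30 to 70% inhibition, or poor fit; inactive = the rest.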 Only a sample is shown. Potency and affinity values are given separately.

molecular target: Golgi-associated PDZ and coiled-coil motif-containing protein (Homo sapiens) (UniProt Q9HD26); experiment: blockers of CAL PDZ–TMR peptide complex – biochemical, fluorescence polarization, untagged CAL PDZ, cherry-pick, set 2, dose response (AID 602254); details: Purified CAL PDZ; series mostly up to 60 µM;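 note: more negative means stronger blocking of peptide binding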

outcome, inactive:
C=CCNC(=S)NNC(=O)c1ccc(C)c(Cl)c1
Cc1ccc(S(=O)(=O)c2nc(NN(C)C)sc2Cl)cc1
CC(=O)c1cccc(CN2CCN(CC=C(C)C)C(CCO)C2)c1 (stereo unspecified)
CC1CCN(C(=O)CNC(=O)c2ccc(Cl)cc2Cl)CC1
CCn1nnc(NC(=O)Cc2ccc(Cl)cc2)n1
O=C(Nc1cccc(-n2cnnn2)c1)c1ccc(OC(F)(F)F)cc1
O=C(c1cc(COc2ccccc2)on1)N1CCCC(CN2CCOCC2)C1 (stereo unspecified)
CC(C)(C)n1ncc2c(=O)n(Cc3ccc(Cl)c(Cl)c3)cnc21
CSc1ccccc1OCc1cc(C(=O)N2CCN(c3ccccc3)CC2C)no1 (stereo unspecified)
COc1cc(C(=O)NNC(=O)c2ccc3c(c2)OCCO3)cc(OC)c1OC
COc1cc(S(=O)(=O)Nc2ccc(C(=O)NCC(=O)O)cc2)ccc1NC(C)=O
O=C(N/N=C/c1cccnc1)c1[nH]ncc1Br
CCOC(=O)c1ccc(NC(=O)C2CCCO2)cc1 (stereo unspecified)
CC(=O)c1cccc(NC(=O)CCNC(=O)c2cccc(C)c2)c1
COc1cc(OC)c(C(=O)NCc2ccc3c(c2)OCO3)cc1OC
CC1CC(C)CN(C(=O)CCn2c(=O)oc3ccccc32)C1 (stereo unspecified)
Cc1ccc(CNS(=O)(=O)c2ccc(C(F)(F)F)cc2)n1C
Cc1ccc2nc(N3CCN(Cc4nnnn4C4CCCC4)CC3)c(C#N)cc2c1
Cc1ccc(Cn2c(=O)n(CCC(=O)NCc3ccc4c(c3)OCO4)c(=O)c3ccccc32)cc1
Cc1ccc2c(c1)N(CC(=O)Nc1ccccc1F)C(=O)CO2
CC(C)(C)OC(=O)N1CCC(NC(=O)c2[nH]cnc2C(=O)Nc2cccc(Cl)c2)CC1
COC(=O)c1ccc(OCC(O)CN2CCc3cc(OC)c(OC)cc3C2c2ccccc2)cc1 (stereo unspecified)
COc1ccccc1OCC(O)Cn1nc(C)cc1C (stereo unspecified)
O=C(O)c1ccccc1CSc1nnnn1-c1ccccc1
CC(C)c1ccc(NC2CCCN(C(=O)c3ccnn3C)C2)cc1 (stereo unspecified)
c1ccc(-c2ccccc2OCCOCCN2CCc3ccccc3C2)cc1
CCOc1ccccc1C(=O)NCC(=O)OCc1csc(CC(=O)Nc2ccc(C)cc2)n1
CCCn1nnc(NC(=O)c2ccc3c(c2)OCO3)n1
CC(=O)n1nc(-c2ccccc2)nc1NCc1cccs1
C/C(=N\OC(=O)c1cccc(C(F)(F)F)c1)c1sc(-c2ccccc2)nc1C
COc1ccccc1-c1c(C)nn2c(N)c(-c3ccccc3)cnc12
CC(=O)c1ccc(OCc2cc(C(=O)NCCc3ccc(Cl)cc3)no2)cc1
Cc1c(C(=O)N2CCCCC2)c(S(=O)(=O)NCc2ccc(Cl)cc2)c(C)n1C
O=C(c1ccc(S(=O)(=O)NCC2CCCO2)cc1)N1CCN(c2ccccc2)CC1 (stereo unspecified)
O=C(Nc1cccc(C(=O)N2CCCCC2)c1)C1CC1
CCCN(CC(=O)Nc1ccccc1C)C(=O)CCCc1c[nH]c2ccccc12
O=C(COC(=O)Cc1c(F)cccc1Cl)NC(=O)c1ccccc1
Cc1ccccc1C(=O)NN1CCOCC1
COc1ccc(CN(C)C(=O)CNC(=O)CNC(=O)c2ccc(Cl)cc2Cl)cc1F
Cc1ccc(NC(=O)c2c(-c3ccccc3)noc2C)nc1
Cc1[nH]c2c(C(=O)N3CCCC(CCC(=O)NCc4ccccc4F)C3)cccc2c1C (stereo unspecified)
Cc1ccc(C(C)C)cc1OCCn1cncn1
COCC(C)N1CCC(Oc2cccc(C(=O)NCCc3ccccc3)c2)CC1 (stereo unspecified)
CC(=O)Nc1sc2c(c1C(N)=O)CCC2
CCOc1ccc(NC(=O)CN(C)S(=O)(=O)c2cccs2)cc1
CCCCCN1CSC(=S)N(Cc2ccccc2)C1
COc1ccc(/C=N/NC(=O)CNC(=O)c2ccncc2)cc1OC
O=C(Nc1ccccc1Cl)N1CCN(c2ccc3nnc(-c4ccccc4)n3n2)CC1
CC(=O)Nc1ccc(-c2cc(NC(C)=O)n(-c3ccccc3)n2)cc1
FC(F)(F)c1ccccc1NC(=S)N1CCCC1
COc1ccc(S(=O)(=O)N(C(C)=O)c2ccc3oc(=O)sc3c2)cc1
CCN(c1ccccc1)S(=O)(=O)c1ccc(C(=O)N2CCN(c3ccccc3)CC2)cc1
Cc1cc(C)c(C#N)c(Nc2cccc(C)c2C)n1
COc1ccc(Br)cc1CNc1ccc2[nH]c(=O)[nH]c2c1
Cc1ccc(OCC(=O)N2CCN(C(=O)c3cccs3)CC2)cc1
O=S(=O)(c1ccccc1)N(CC(O)COc1ccccc1)c1ccccc1 (stereo unspecified)
COc1ccccc1N(CC(=O)N1CCN(c2ccccc2)CC1)S(=O)(=O)c1ccc(C)cc1
CC(C)=C1C(=O)NN(c2cccc(Cl)c2)C1=O
Cc1cc(Br)ccc1NC(=O)CN1CCN(c2ccccn2)CC1
O=C(c1ccc(-c2ccccc2)cc1)N1CCN(c2ccccn2)CC1
COCC(=O)N1CCC(Oc2ccc(C(=O)NCc3cnc(C)cn3)cc2)CC1
Cc1ccc(S(=O)(=O)N(C)C)cc1NC(=S)N1CCc2ccccc21
C/C(CC(=O)Nc1ccc2c(c1)OCCO2)=N\NC(=O)COc1ccc(Cl)c(C)c1
COc1ccc(C(=O)NCC(=O)NCc2ccncc2)cc1
Cn1nc(C(=O)Nc2nc(-c3ccccn3)cs2)c2ccccc2c1=O
Cc1ccsc1C(=O)NNC(=O)c1cccc(S(=O)(=O)N2CCCC2)c1
Cc1ccc(C(=O)Nc2cccc(C(=O)N3CCOCC3)c2)cc1Cl
COc1ccc(OCC(=O)Nc2ccccc2C(=O)N2CCOCC2)cc1
O=C(Nc1ccccc1C(=O)O)c1cccc(N2C(=O)c3ccccc3C2=O)c1
Cc1cccc(OCCCn2c(CO)nc3ccccc32)c1
O=c1[nH]c2ccccc2cc1CN(CC1CCCO1)S(=O)(=O)c1ccccc1 (stereo unspecified)
COc1ccc(CC(=O)Nc2ccc(S(=O)(=O)Nc3cc(C)on3)cc2)cc1
COc1ccccc1N1CCN(/N=C/c2ccc(O)cc2O)CC1
O=C(Nc1ccnn1C1CCN(CC2CC=CCC2)CC1)c1ccccc1Cl (stereo unspecified)
COc1cccc(NC(=O)c2ccc3nsnc3c2)c1
O=C(NCCCN1CCOCC1)c1ccc2c(c1)N(Cc1ccccc1)CCS2
Cc1ccc(NC(=O)COc2ccccc2C(=O)NCCc2ccccc2)cc1
O=C(COC(=O)c1ccc(NC(=O)C2CC=CCC2C(=O)O)cc1)c1ccccc1 (stereo unspecified)
CCOC(=O)c1c(NC(=O)C2CCCCC2)sc2c1CCN(CC)C2
COc1ccc(CNc2ccc(-c3ccccc3OC)nn2)cc1
CN(C(=O)c1cccc(C(F)(F)F)c1)C1CCCc2ccccc21 (stereo unspecified)
Cc1n[nH]c(C)c1CCN(C)Cc1cn(C)nc1-c1ccc2c(c1)OCCO2
COc1ccc(NC(=O)CC(CC(=O)O)c2cc(OC)c(OC)c(OC)c2)cc1 (stereo unspecified)
Cc1ccc(NC(=S)N(CCCN2CCCC2)Cc2cccn2Cc2ccc(Cl)cc2)cc1C
O=C1CN(C(=O)COc2ccc(F)cc2Br)c2ccccc2N1
O=C(C1CC1)N1CCc2cc(S(=O)(=O)N3CCOCC3)ccc21
CS(=O)(=O)c1ccc(C(=O)NC2CCCc3ccccc32)cc1 (stereo unspecified)
COC(=O)c1ccccc1NC(=S)N1CCN(C2CCCCC2)CC1
Cc1ccccc1NC(=O)c1ccc(NC(=O)C2CCCO2)cc1 (stereo unspecified)
CC(NC(=S)NC(=O)c1ccccc1Br)c1ccccc1 (stereo unspecified)
COc1ccc(OC)c(-c2csc(NC(=O)c3ccc4c(c3)OCO4)n2)c1
CCN(Cc1cnn(C)c1)C(=O)C1CCC(=O)N(CCc2ccc(OC)cc2)C1 (stereo unspecified)
CC(=O)Nc1sc(NC(=O)c2ccc(C)cc2)nc1-c1cccs1
O=C(CNC(=O)c1ccccc1Cl)N/N=C/c1ccc2c(c1)OCO2
O=C(NCCc1ccccc1F)c1ccc2c(c1)OCCO2
CCc1nnc(NS(=O)(=O)c2ccc(N3C(=O)c4ccccc4C3=O)cc2)s1
Cc1cccc(NC(=O)CCNC(=O)c2ccc(Br)cc2)c1
COc1ccc(CCNS(=O)(=O)c2ccccc2)cc1OC
COC(=O)c1cc(S(=O)(=O)NCCN2CCN(c3ccccc3F)CC2)c[nH]1
CCOC(=O)N1CCN(C(=O)c2ccc3c(=O)n(-c4ccc(OC)cc4OC)c(=S)[nH]c3c2)CC1
COc1ccccc1/C=N/NC(=O)c1ccc2c(c1)OCO2
COc1ccccc1C(=O)Nc1cccc2nc(C)ccc12
O=C(Nc1ccc(F)cc1)C1CCCN1S(=O)(=O)c1cccc2nsnc12 (stereo unspecified)
Cc1ccc(N(C)C(=O)C2CCCN2S(=O)(=O)c2cccc3nsnc23)cc1 (stereo unspecified)
O=C(Nc1cccc(O)c1)c1ccc(NC(=O)C2CCCO2)cc1 (stereo unspecified)
CC(=O)Nc1ccc(NC(=O)COC(=O)COc2ccc3ccccc3c2)cc1
COc1ccccc1CNC(=O)COC(=O)CC1CC2CCC1C2 (stereo unspecified)
Cc1ccc(S(=O)(=O)Nc2c(C)n(C)n(-c3ccccc3)c2=O)cc1
C=CC(=O)NCc1ccc(-c2csnn2)cc1
CC(=O)NC(Cc1ccccc1)C(C)=O (stereo unspecified)
CCSc1nnc(NC(=O)CN2C(=O)NC3(CCCC3)C2=O)s1
